Data reported in the supplement of paper PMC11001985.

compound: C#CCNC(=O)CCSSCCC(=O)NCCc1ccc(C=O)c(C=O)c1; experiment: lysine labeling ratio R10:1 (500 µM / 50 µM probe), SILAC-ABPP in living cells; higher = lower intrinsic lysine reactivity toward the probe, active = 2 or less; conditions: HeLa; probe concentrations 500 vs 50 µM
Protocol: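 Living HeLa cells (SILAC light/heavy) in PBS at room temperature were labeled with 50 µM versus 500 µM of the lysine-reactive, reductant-cleavable probe OPA-S-S-alkyne (SILAC labeling time not stated). Probe-modified peptides were CuAAC-biotinylated, captured on neutravidin and eluted with DTT/IAA, then quantified by LC-MS/MS. R = median peptide ratio per lysine (500/50 µM), combined over 3 forward and 3 reverse SILAC replicates. Ratios are capped at 20; R < 2 = hyper-reactive.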

UniProt P05556, sequence (P05556 whole entry): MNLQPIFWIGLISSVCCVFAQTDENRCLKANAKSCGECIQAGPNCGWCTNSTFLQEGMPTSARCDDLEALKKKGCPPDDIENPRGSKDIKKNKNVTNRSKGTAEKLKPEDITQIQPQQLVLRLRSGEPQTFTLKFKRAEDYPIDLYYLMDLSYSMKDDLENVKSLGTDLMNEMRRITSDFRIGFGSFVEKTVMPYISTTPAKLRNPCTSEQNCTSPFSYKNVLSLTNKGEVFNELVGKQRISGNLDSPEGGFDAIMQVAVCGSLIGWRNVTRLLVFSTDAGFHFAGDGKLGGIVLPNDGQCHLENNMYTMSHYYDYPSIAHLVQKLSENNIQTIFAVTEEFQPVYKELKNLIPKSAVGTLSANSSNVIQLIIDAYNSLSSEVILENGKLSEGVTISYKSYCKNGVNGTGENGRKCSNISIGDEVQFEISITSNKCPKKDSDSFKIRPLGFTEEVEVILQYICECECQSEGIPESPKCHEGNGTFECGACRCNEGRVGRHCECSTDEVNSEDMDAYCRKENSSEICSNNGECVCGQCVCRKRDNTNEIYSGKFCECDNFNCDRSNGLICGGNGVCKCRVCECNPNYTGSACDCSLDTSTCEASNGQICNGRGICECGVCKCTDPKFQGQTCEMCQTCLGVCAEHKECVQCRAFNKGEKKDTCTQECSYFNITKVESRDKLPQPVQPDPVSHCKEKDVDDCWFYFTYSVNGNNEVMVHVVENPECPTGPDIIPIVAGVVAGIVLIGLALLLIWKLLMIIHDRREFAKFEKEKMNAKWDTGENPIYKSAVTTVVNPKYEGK
UniProt Q14974, sequence (Q14974 whole entry): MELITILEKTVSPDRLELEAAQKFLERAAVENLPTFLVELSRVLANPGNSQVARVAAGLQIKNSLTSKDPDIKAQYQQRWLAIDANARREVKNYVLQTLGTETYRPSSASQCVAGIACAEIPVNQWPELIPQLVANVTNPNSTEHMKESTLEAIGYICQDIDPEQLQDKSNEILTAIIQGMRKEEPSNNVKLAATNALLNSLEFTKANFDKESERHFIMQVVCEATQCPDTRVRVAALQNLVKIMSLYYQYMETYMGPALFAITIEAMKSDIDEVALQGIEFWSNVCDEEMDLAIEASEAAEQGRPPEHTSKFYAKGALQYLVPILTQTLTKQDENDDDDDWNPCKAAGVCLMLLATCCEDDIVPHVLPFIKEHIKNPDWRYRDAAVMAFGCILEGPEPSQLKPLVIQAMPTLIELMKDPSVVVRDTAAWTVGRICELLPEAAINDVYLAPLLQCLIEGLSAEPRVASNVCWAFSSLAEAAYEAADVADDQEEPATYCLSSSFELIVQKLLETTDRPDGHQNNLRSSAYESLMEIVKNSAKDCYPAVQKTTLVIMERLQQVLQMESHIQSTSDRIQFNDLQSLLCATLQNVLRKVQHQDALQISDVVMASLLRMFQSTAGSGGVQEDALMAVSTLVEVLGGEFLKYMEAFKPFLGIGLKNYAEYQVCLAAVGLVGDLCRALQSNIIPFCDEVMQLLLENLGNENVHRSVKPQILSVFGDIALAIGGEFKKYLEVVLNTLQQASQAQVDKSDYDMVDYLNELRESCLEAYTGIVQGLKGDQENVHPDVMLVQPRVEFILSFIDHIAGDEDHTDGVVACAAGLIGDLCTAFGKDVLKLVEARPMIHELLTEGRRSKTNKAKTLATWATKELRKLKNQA
UniProt Q9NX63, sequence (Q9NX63 whole entry): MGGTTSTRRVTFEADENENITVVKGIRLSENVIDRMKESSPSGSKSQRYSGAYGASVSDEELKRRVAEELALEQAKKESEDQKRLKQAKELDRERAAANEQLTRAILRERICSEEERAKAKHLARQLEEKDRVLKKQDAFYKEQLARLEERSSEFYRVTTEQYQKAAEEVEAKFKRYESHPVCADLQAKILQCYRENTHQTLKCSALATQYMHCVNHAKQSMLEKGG
UniProt P63218, sequence (P63218 whole entry): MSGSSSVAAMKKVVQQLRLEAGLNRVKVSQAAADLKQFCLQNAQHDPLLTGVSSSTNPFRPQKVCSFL
UniProt P05783, sequence (P05783 whole entry): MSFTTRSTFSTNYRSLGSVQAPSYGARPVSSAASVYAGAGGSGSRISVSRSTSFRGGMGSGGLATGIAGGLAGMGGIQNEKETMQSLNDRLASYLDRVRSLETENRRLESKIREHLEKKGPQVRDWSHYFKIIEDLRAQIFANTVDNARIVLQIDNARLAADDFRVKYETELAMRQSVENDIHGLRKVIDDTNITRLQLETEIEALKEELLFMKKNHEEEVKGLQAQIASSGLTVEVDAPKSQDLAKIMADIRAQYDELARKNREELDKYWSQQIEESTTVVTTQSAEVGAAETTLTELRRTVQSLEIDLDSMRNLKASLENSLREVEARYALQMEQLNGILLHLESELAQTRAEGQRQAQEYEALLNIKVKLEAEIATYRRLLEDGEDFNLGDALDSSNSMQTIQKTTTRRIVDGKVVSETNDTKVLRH
UniProt P10586, sequence (P10586 whole entry): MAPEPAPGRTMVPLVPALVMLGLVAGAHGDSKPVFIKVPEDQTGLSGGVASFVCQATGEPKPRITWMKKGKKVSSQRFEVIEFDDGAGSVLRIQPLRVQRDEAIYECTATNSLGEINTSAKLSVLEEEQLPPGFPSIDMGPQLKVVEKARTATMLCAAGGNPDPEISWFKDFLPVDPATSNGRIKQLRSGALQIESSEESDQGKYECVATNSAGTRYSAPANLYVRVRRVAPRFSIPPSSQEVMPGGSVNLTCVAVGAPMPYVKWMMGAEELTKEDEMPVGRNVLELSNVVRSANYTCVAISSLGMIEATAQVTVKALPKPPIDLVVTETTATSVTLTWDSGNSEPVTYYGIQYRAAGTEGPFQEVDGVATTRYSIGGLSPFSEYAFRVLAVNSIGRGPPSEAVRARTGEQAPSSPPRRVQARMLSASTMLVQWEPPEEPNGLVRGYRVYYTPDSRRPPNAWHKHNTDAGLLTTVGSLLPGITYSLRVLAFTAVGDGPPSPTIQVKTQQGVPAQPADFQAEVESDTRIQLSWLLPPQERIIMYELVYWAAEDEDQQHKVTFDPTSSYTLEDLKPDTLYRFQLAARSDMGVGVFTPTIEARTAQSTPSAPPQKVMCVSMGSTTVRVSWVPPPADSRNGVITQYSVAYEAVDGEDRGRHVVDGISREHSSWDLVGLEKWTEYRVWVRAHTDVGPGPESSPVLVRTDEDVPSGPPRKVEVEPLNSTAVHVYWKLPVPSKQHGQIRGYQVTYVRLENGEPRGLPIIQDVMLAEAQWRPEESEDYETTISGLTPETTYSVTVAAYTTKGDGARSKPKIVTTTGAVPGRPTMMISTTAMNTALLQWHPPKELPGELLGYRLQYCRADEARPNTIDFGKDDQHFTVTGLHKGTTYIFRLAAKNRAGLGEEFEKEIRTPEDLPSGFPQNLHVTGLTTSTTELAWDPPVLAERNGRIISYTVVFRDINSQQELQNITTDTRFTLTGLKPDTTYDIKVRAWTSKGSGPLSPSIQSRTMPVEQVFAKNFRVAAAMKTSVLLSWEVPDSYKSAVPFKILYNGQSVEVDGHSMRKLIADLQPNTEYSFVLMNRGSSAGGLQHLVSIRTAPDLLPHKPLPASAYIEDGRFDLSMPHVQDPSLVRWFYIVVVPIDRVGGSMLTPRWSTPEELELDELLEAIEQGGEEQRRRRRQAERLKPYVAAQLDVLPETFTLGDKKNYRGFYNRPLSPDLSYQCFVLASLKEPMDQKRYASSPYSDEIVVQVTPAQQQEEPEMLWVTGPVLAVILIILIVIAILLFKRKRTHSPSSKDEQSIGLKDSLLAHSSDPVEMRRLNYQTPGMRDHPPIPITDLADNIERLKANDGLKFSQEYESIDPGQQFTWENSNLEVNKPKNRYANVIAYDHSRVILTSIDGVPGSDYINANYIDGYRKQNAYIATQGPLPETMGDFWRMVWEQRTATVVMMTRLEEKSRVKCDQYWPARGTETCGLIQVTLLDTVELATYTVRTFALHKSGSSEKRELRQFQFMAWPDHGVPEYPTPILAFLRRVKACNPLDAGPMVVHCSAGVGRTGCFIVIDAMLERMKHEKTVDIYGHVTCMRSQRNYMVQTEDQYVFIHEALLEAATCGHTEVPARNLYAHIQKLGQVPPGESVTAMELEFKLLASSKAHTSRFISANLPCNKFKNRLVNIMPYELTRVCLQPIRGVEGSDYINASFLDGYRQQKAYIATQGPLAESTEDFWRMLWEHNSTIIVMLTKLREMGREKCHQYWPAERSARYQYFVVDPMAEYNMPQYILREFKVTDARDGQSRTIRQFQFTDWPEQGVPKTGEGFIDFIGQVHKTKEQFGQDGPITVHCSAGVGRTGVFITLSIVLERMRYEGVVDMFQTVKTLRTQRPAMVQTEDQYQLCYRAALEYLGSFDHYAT
UniProt Q13347, sequence (Q13347 whole entry): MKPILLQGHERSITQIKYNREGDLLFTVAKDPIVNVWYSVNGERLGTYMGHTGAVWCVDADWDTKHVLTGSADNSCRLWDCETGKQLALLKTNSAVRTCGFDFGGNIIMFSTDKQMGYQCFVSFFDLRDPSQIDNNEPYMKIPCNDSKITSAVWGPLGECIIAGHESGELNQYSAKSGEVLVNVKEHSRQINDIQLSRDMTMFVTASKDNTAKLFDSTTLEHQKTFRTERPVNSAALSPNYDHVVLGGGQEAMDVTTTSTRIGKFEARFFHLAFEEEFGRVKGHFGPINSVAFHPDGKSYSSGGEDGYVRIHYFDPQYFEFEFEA
UniProt Q13011, sequence (Q13011 whole entry): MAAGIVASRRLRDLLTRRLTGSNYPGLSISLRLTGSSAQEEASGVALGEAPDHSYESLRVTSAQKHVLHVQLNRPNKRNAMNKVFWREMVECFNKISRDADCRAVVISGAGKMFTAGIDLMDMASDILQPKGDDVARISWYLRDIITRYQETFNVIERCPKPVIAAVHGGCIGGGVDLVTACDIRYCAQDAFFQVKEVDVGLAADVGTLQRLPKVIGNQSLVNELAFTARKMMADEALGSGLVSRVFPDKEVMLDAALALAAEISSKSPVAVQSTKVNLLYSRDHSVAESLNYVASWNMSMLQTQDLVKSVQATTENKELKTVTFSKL

Lysine labeling ratio R10:1, inactive:
EDIL3 (lysine site: K235) (UniProt O43854) 7.28, MYH9 (lysine site: K1673) (UniProt P35579) 5.57, PTPRF (lysine site: K994) (UniProt P10586) 4.54, EIF3I (lysine site: K2) (UniProt Q13347) 2.67, HNRNPM (lysine site: K381) (UniProt P52272) 5.22, UniProt Q32P28 (lysine site: K363) 4.24, TFPI (lysine site: K102) (UniProt P10646) 7.9, F2 (lysine site: K384) (UniProt P00734) 4.42, CELSR2 (lysine site: K2176) (UniProt Q9HCU4) 4.05, PPIB (lysine site: K181) (UniProt P23284) 3.57, HSP90B1 (lysine site: K733) (UniProt P14625) 3.26, LAMC1 (lysine site: K1041) (UniProt P11047) 2.18, UniProt P62316 (lysine site: K118) 6.15, LAMA5 (lysine site: K2451) (UniProt O15230) 3.17, ITGA3 (lysine site: K407) (UniProt P26006) 2.96, UniProt P63218 (lysine site: K12) 5.18, UniProt P62263 (lysine site: K106) 5.29, ITGB1 (lysine site: K163) (UniProt P05556) 2.37, THBS1 (lysine site: K50) (UniProt P07996) 4.26, UniProt Q8WXI7 (lysine site: K13246) 5.01, KRT18 (lysine site: K119) (UniProt P05783) 6.22, ITGB1 (lysine site: K73) (UniProt P05556) 2.27, UniProt P68371 (lysine site: K58) 2.53, NRP1 (lysine site: K231) (UniProt O14786) 5.85, PDCD6IP (lysine site: K690) (UniProt Q8WUM4) 2.89, PTPRJ (lysine site: K202) (UniProt Q12913) 2.9, XRCC5 (lysine site: K265) (UniProt P13010) 3.42, MICA (lysine site: K94) (UniProt Q29983) 2.63

Lysine labeling ratio R10:1, active:
KPNB1 (lysine site: K867) (UniProt Q14974) 1.36, PSMD1 (lysine site: K890) (UniProt Q99460) 1.11, CHCHD3 (lysine site: K45) (UniProt Q9NX63) 1.56, PIEZO1 (lysine site: K2372) (UniProt Q92508) 1.09, UniProt P60842 (lysine site: K238) 1.54, NUMA1 (lysine site: K1024) (UniProt Q14980) 1.17, ILF3 (lysine site: K535) (UniProt Q12906) 0.982, FLNA (lysine site: K916) (UniProt P21333) 1.76, UniProt P62269 (lysine site: K106) 1.85, EEF1G (lysine site: K241) (UniProt P26641) 1.4, STMN1 (lysine site: K53) (UniProt P16949) 1.68, ECH1 (lysine site: K83) (UniProt Q13011) 1.59
